Test results as given in PubChem BioAssay AID1259343 (VanderVen Lab, College of Veterinary Medicine, Cornell …, 2017).
Among all 6,200 compounds or so, about 2,900 (47%) were called active. The set was probably picked from earlier hits. This is one part of the list. Unmarked numbers belong to inactive results. Cut-off read from the data, not from the text of the source: active = inhibition above about 50%; inactive = the rest.

Assay: Mycobacterium tuberculosis growth inhibition, primary screen (AID 1259343)
Settings: inhibition: at 10 µM, active compounds read high; outcome: 10 uM

Q: With `Fc1ccc(-c2[nH]ncc2CN2CCC(c3ccccc3F)C2)c(F)c1` (stereo not drawn) as the molecule, how does the inhibition read?
A: 84.8% (active)

Q: With `CCCN(CC1CC1)c1oc(-c2ccc(F)cc2)nc1C#N` as the molecule, how does the inhibition read?
A: 12.7%

Q: For `Cc1cc(C2=NNC(=NC3CC3)SC2)c(C)n1-c1ccccc1F`, which inhibition is on record?
A: 95.9% (active)

Q: With `CN(Cc1ccc2c(c1)OCO2)c1ccc(C(=O)NC2CC2)cn1` as the molecule, how does the inhibition read?
A: 12.6%

Q: For `O=C(CSc1nnc(SCC(=O)c2cccs2)s1)c1cccs1`, which inhibition is on record?
A: 96.8% (active)

Q: Which inhibition does the source give for `CC(C)CNc1nn2cc(C(C)(C)C)nc2s1` here?
A: 43.8%

Q: With `CN(C)c1ccc(-c2nc(-c3cc4c5c(c3)CC(=O)N5CCC4)cs2)cc1` as the molecule, how does the inhibition read?
A: -34.5%

Q: With `Cc1ccc(-c2n[nH]c(=S)c3ccccc23)cc1` as the molecule, how does the inhibition read?
A: 32.5%

Q: For `CCc1ccc(CN(C)C(=O)NCCC2CCCC2)cc1`, which inhibition is on record?
A: 99.2% (active)

Q: With `Cc1oc(-c2cc3c(cc2Cl)OCO3)nc1CN1CCCC1c1ccc(F)cc1` (stereo not drawn) as the molecule, how does the inhibition read?
A: 19.7%

Q: Which inhibition does the source give for `CCCCOc1ccc(C(=O)Nc2cc(C)nn2-c2nc(C)c(C)c(=O)[nH]2)cc1` here?
A: 16.8%

Q: With `Cc1ncc(CN2CCCC(C(=O)Nc3cccc(-c4ccc(F)cc4)c3)C2)s1` (stereo not drawn) as the molecule, how does the inhibition read?
A: 61.6% (active)

Q: With `O=S(=O)(Nc1ccc(Br)cc1Br)c1ccc(Cl)s1` as the molecule, how does the inhibition read?
A: 86.1% (active)

Q: With `Cc1csc2nc(O)c(C(=O)NCCc3ccccc3)c(=O)n12` as the molecule, how does the inhibition read?
A: 82.8% (active)

Q: Which inhibition does the source give for `FC(F)(F)c1nnc(N2CCN(c3ccc(Cl)cc3)CC2)s1` here?
A: 18.9%

Q: With `O=c1c2ccccc2oc2nc(C3CCCCC3)n(Cc3ccccc3)c(=O)c12` as the molecule, how does the inhibition read?
A: -13.4%

Q: For `Cc1ccc(NC(=O)CSc2nc(CC(=O)NCCC3=CCCCC3)cs2)cc1`, which inhibition is on record?
A: 81.6% (active)

Q: For `COc1ccc(/C=C(/C#N)c2c[nH]c3ccccc23)cc1`, which inhibition is on record?
A: 33.9%

Q: For `CC(=NN=C1NC(=O)CS1)c1cc2ccccc2oc1=O`, which inhibition is on record?
A: 91.1% (active)

Q: With `Cc1ccccc1C1CCCN(C(=O)c2cc(COc3cccc4cnccc34)on2)C1` (stereo not drawn) as the molecule, how does the inhibition read?
A: 46.4%

Q: Which inhibition does the source give for `COc1cccc(-c2ccccc2NC(=O)C2CCN(CC3CC=CCC3)CC2)c1` (stereo not drawn) here?
A: 84% (active)

Q: Which inhibition does the source give for `O=C(O)Cc1ccc([N+](=O)[O-])cc1Sc1ccc(Cl)cc1` here?
A: 54.2% (active)

Q: Which inhibition does the source give for `COc1ccc(OCCSC2=Nc3ccccc3C3CC=NN23)cc1` (stereo not drawn) here?
A: 45.9%

Q: For `c1ccc(CCNCCCOc2cccc3ccccc23)cc1`, which inhibition is on record?
A: 58% (active)

Q: For `CCc1c(C)nc(-n2nc(C)cc2NC(=O)c2cc(C(F)(F)F)cc(C(F)(F)F)c2)[nH]c1=O`, which inhibition is on record?
A: -3.31%

Q: With `Clc1c(CSc2nc3ccccc3s2)nc2ncccn12` as the molecule, how does the inhibition read?
A: 77.3% (active)

Q: Which inhibition does the source give for `CCOC(=O)c1c(NC(=O)c2c(F)c(F)c(F)c(F)c2F)sc2c1CCN(c1ccc(Cl)nc1)C2` here?
A: 61.8% (active)

Q: With `CCC(C)n1nccc1NC(=O)c1n[nH]c2ccccc2c1=O` (stereo not drawn) as the molecule, how does the inhibition read?
A: 3.7%

Q: For `C=C(Br)Cn1c(C=Cc2ccccc2)nc2ccccc21`, which inhibition is on record?
A: 89.4% (active)

Q: With `Clc1ccccc1-c1nnc(-c2ccc3c(c2)OCO3)o1` as the molecule, how does the inhibition read?
A: 72.5% (active)

Q: For `O=C(NCC1CC1)c1csc(N2CCN(Cc3ccc(Cl)cc3)C2=O)n1`, which inhibition is on record?
A: 33.3%

Q: For `Cc1ccc(COc2ccc(/C=N\NC(=O)CN3CCCCC3)cc2)cc1`, which inhibition is on record?
A: 83.3% (active)

Q: Which inhibition does the source give for `CON(C)S(=O)(=O)c1cc(C(=O)Nc2cccc(Cl)c2Cl)ccc1Cl` here?
A: 22.1%

Q: With `Cc1nc2nc(CC(=O)N3CCOCC3)nn2c(C)c1Cl` as the molecule, how does the inhibition read?
A: 52.5% (active)

Q: For `C=CCc1c(C)nc2c(-c3cccc(Cl)c3)c(C)[nH]n2c1=O`, which inhibition is on record?
A: 99.8% (active)

Q: With `Cc1ccc(C(=O)OC(C)CN2CCN(C)CC2)cc1` (stereo not drawn) as the molecule, how does the inhibition read?
A: -10.1%

Q: Which inhibition does the source give for `CC(=O)c1ccc(-c2ccc(Br)s2)cc1` here?
A: 37%

Q: Which inhibition does the source give for `c1nc(NC23CC4CC(CC(C4)C2)C3)c2ccsc2n1` here?
A: -13.2%

Q: With `Cc1csc(CCNC(=O)C2CC2c2ccc(Cl)cc2)n1` (stereo not drawn) as the molecule, how does the inhibition read?
A: 79.1% (active)

Q: With `Cn1nnc2c(Nc3ccc(Nc4ccccc4)cc3)ncnc21` as the molecule, how does the inhibition read?
A: 9.73%

Q: Which inhibition does the source give for `Cc1ccc(SCC(=O)N2CCN(Cc3ccccc3)C2=O)cc1` here?
A: 20.7%

Q: With `COc1ccc(N=Cc2c(NCCO)nc3c(C)cccn3c2=O)cc1` as the molecule, how does the inhibition read?
A: 75.7% (active)

Q: Which inhibition does the source give for `CC(C)C(=O)Nc1sc2c(c1-c1nc3ccccc3s1)CCN(C(C)C)C2` here?
A: 95.2% (active)

Q: For `Cc1cc(NC(=O)CN2CCOC(C)C2)ccc1Br` (stereo not drawn), which inhibition is on record?
A: 16.5%

Q: With `COc1cc(OC)c(OC)cc1C=NNc1ccc(F)cc1F` as the molecule, how does the inhibition read?
A: 84.3% (active)

Q: With `O=C(O)c1cc(F)ccc1NS(=O)(=O)c1ccc(Cl)cc1` as the molecule, how does the inhibition read?
A: 70% (active)

Q: For `COc1ccc2c([N+](=O)[O-])c(-n3nnc4ccccc43)[nH]c2c1`, which inhibition is on record?
A: -24.2%

Q: With `CN(Cc1cnccn1)c1ccc(-c2nc(-c3cccc(Cl)c3)no2)cn1` as the molecule, how does the inhibition read?
A: 80.1% (active)

Q: With `O=C(CC1CC2CCC1C2)N1CCN(c2ccccc2O)CC1` (stereo not drawn) as the molecule, how does the inhibition read?
A: 85.9% (active)

Q: For `COc1c(O)cc(O)cc1O`, which inhibition is on record?
A: 19.6%

Q: With `CCC(=O)Nc1sc2c(c1-c1nc3ccccc3s1)CCN(C)C2` as the molecule, how does the inhibition read?
A: 30.1%

Q: With `CN(C(=O)CSc1nc2sc3c(c2c(=O)n1C)CCCC3)C1CCCCC1` as the molecule, how does the inhibition read?
A: 18.9%

Q: Which inhibition does the source give for `Cc1ccc2sc(NNC(=O)c3cc(=O)c4ccccc4o3)nc2c1C` here?
A: 72.2% (active)

Q: For `CN(Cc1cc(Br)ccc1F)C(=O)NCc1ccco1`, which inhibition is on record?
A: -23.8%

Q: Which inhibition does the source give for `CCC(C)c1ccc(Nc2nc(C)c(C)s2)cc1` (stereo not drawn) here?
A: 41.7%

Q: For `CCSc1nnc2c(n1)OC(c1ccc(OCc3ccccc3)cc1)Nc1ccccc1-2` (stereo not drawn), which inhibition is on record?
A: 83% (active)

Q: For `O=C1N=c2ccc(Br)cc2=C1c1sc(NS(=O)(=O)Cc2ccccc2)nc1O`, which inhibition is on record?
A: 16.2%

Q: With `O=C(O)CCc1ncc(-c2ccc(Cl)cc2)o1` as the molecule, how does the inhibition read?
A: 90.3% (active)

Q: With `O=c1[nH]cc(CNCc2ccccc2)c(=O)[nH]1` as the molecule, how does the inhibition read?
A: 101% (active)

Q: For `CCOc1ccc(-n2c(C)cc(C(=O)COc3cccc(-n4cnnn4)c3)c2C)cc1`, which inhibition is on record?
A: 89.6% (active)

Q: With `CN(Cc1ccoc1)C(=O)c1cn(CC2CCCCC2)nn1` as the molecule, how does the inhibition read?
A: 26.8%

Q: Which inhibition does the source give for `CC(C(=O)Nc1cccc(Cl)c1)N(C)Cc1cccs1` (stereo not drawn) here?
A: 5%

Q: With `O=C(NCc1ccc2c(c1)OCO2)c1cccs1` as the molecule, how does the inhibition read?
A: 52.8% (active)
